Here are results for three molecules from PubChem BioAssay (EPA / NIEHS).

Conditions in all cases: mRNA level, 48 h; actives raise or lower the signal
Read-out in experiment [1]: Interleukin 6 (IL6), IL6 (gene 3569)
Description: LTEA_HepaRG_IL6: Life Technologies and Expression Analysis (LTEA) Assay for Interleukin 6 (IL6) using HepaRG (AID 2283509). The essentials: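 Differentiated human HepaRG cells, plated 48 h then switched to serum-free induction medium, were exposed in duplicate for 48 h to eight half-log concentrations up to 100 uM in 0.5% DMSO. IL6 mRNA measured by qRT-PCR, normalized to ACTB/GAPDH/POLR2A.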

Read-out in experiment [2]: Interleukin 6 Receptor (IL6R), IL6R (gene 3570)
Description: LTEA_HepaRG_IL6R: Life Technologies and Expression Analysis (LTEA) Assay for Interleukin 6 Receptor (IL6R) using HepaRG (AID 2283510). The essentials: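 Readout is IL6R transcript level by TaqMan qRT-PCR, normalized to three housekeeping genes and fitted bidirectionally against 0.5% DMSO controls. Human HepaRG cells received chemicals for 48 h in serum-free induction medium, highest concentration 100 uM.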

Read-out in experiment [3]: Potassium channel subfamily K member 1 (KCNK1), KCNK1 (gene 3775)
Description: LTEA_HepaRG_KCNK1: Life Technologies and Expression Analysis (LTEA) Assay for Potassium channel subfamily K member 1 (KCNK1) using HepaRG (AID 2283511). The essentials:
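Differentiated human HepaRG cells in serum-free induction medium were exposed in duplicate for 48 h to 8 half-log concentrations up to 100 uM in 0.5% DMSO. KCNK1 mRNA was measured by TaqMan qRT-PCR, normalized to ACTB, GAPDH and POLR2A, and fitted bidirectionally versus DMSO.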

Read-out in experiment [4]: Keratin 19 (KRT19), KRT19 (gene 3880)
Briefly: LTEA_HepaRG_KRT19: Life Technologies and Expression Analysis (LTEA) Assay for Keratin 19 (KRT19) using HepaRG (AID 2283512). In short, it runs like this: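 Gene-expression endpoint in the human liver line HepaRG after 48 h exposure to up to 100 uM test chemical with 0.5% DMSO vehicle; KRT19 mRNA by qRT-PCR, analyzed bidirectionally versus DMSO.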

Read-out in experiment [5]: JUN Transcription Factor, JUN (gene 3725)
Description: LTEA_HepaRG_JUN: Life Technologies and Expression Analysis (LTEA) Assay for JUN Transcription Factor using HepaRG (AID 2283513). In short, it runs like this: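 Cells plated 48 h, medium switched to serum-free induction medium, then dosed 48 h (100 uM top, half-log dilutions, 0.5% DMSO). RNA isolated; JUN measured by qRT-PCR against three housekeeping genes; gain or loss fitted relative to DMSO.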

Read-out in experiment [6]: Lipase C (LIPC), LIPC (gene 3990)
Description: LTEA_HepaRG_LIPC: Life Technologies and Expression Analysis (LTEA) Assay for Lipase C (LIPC) using HepaRG (AID 2283514). The essentials: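 Differentiated human HepaRG cells in serum-free induction medium were exposed in duplicate for 48 h to eight concentrations (top 100 uM, half-log steps, 0.5% DMSO). LIPC mRNA was quantified by TaqMan qRT-PCR, normalized to ACTB, GAPDH and POLR2A, with bidirectional fitting versus DMSO.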

Read-out in experiment [7]: Lipoprotein lipase (LPL), LPL (gene 4023)
Briefly: LTEA_HepaRG_LPL: Life Technologies and Expression Analysis (LTEA) Assay for Lipoprotein lipase (LPL) using HepaRG (AID 2283515). In short, it runs like this:
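Differentiated human HepaRG cells in serum-free induction medium were exposed in duplicate for 48 h to eight half-log concentrations (top 100 uM) in 0.5% DMSO. LPL mRNA was quantified by TaqMan qRT-PCR, normalized to ACTB, GAPDH and POLR2A.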

Read-out in experiment [8]: MicroRNA 122 (MIR122), gene 406906
Description: LTEA_HepaRG_MIR122: Life Technologies and Expression Analysis (LTEA) Assay for MicroRNA 122 (MIR122) using HepaRG (AID 2283516). Also: the transcript read is the microRNA miR-122. The essentials: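 HepaRG plated 48 h, switched to serum-free induction medium, then treated in duplicate for 48 h (100 uM top, half-log steps, 0.5% DMSO vehicle). RNA isolated, qRT-PCR performed, concentration-response fitted both directions relative to DMSO.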

Read-out in experiment [9]: matrix metalloproteinase-10 (MMP10), MMP10 (gene 4319)
Description: LTEA_HepaRG_MMP10: Life Technologies and Expression Analysis (LTEA) Assay for matrix metalloproteinase-10 (MMP10) using HepaRG (AID 2283517). The essentials: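 HepaRG, collagen I, ~100,000 cells/well; serum-free induction medium; 48 h exposure, duplicate, 8-pt half-log to 100 uM, 0.5% DMSO. Readout: TaqMan qRT-PCR, normalized to ACTB/GAPDH/POLR2A; bidirectional fit vs DMSO.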

Read-out in experiment [10]: MYC, MYC (gene 4609)
Briefly: LTEA_HepaRG_MYC: Life Technologies and Expression Analysis (LTEA) Assay for MYC using HepaRG (AID 2283518). The essentials: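 Cells are thawed, plated and cultured 48 h, then treated for 48 h with test chemicals (eight half-log concentrations from 100 uM, 0.5% DMSO vehicle). RNA is isolated and MYC expression quantified by qRT-PCR against three housekeeping genes.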

Read-out in experiment [11]: matrix metalloproteinase-3 (MMP3), MMP3 (gene 4314)
Briefly: LTEA_HepaRG_MMP3: Life Technologies and Expression Analysis (LTEA) Assay for matrix metalloproteinase-3 (MMP3) using HepaRG (AID 2283519). In short, it runs like this:
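Differentiated human HepaRG cells, plated 48 h on collagen I, were exposed in duplicate for 48 h in serum-free induction medium to eight half-log concentrations up to 100 uM in 0.5% DMSO. MMP3 mRNA was quantified by TaqMan qRT-PCR, normalised to ACTB, GAPDH and POLR2A.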

Read-out in experiment [12]: Paternally Expressed 10 (PEG10), PEG10 (gene 23089)
Briefly: LTEA_HepaRG_PEG10: Life Technologies and Expression Analysis (LTEA) Assay for Paternally Expressed 10 (PEG10) using HepaRG (AID 2283520). The essentials:
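HepaRG, 48 h post-plating → serum-free induction medium → 48 h chemical exposure (duplicate, 8-pt, max 100 uM, half-log, 0.5% DMSO) → lysis in RLT → TaqMan qRT-PCR for PEG10, ACTB/GAPDH/POLR2A normalisation.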

Read-out in experiment [13]: Nuclear factor NF-kappa-B p105 subunit (Homo sapiens) (UniProt P19838)
Description: LTEA_HepaRG_NFKB1: Life Technologies and Expression Analysis (LTEA) Assay for Nuclear Factor Kappa B Subunit 1 (NFKB1) using HepaRG (AID 2283521).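 Also: TaqMan qRT-PCR transcript normalised to ACTB GAPDH and POLR2A housekeeping genes.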 The essentials:
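Human HepaRG cells receive eight half-log concentrations, highest 100 uM, for 48 h. NFKB1 expression is then quantified by qRT-PCR and analysed for up- or down-regulation relative to 0.5% DMSO vehicle.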

Read-out in experiment [14]: Protein phosphatase 2A (PPP2R4), PTPA (gene 5524)
Briefly: LTEA_HepaRG_PPP2R4: Life Technologies and Expression Analysis (LTEA) Assay for Protein phosphatase 2A (PPP2R4) using HepaRG (AID 2283522). In short, it runs like this: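 Readout is PPP2R4 transcript level by microfluidic qRT-PCR after 48 h chemical treatment of human HepaRG liver cells. Concentrations spanned 100 uM downward in half-log steps; gain or loss of signal was fitted relative to DMSO.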

Read-out in experiment [15]: Phosphatase and tensin (PTEN), PTEN (gene 5728)
Description: LTEA_HepaRG_PTEN: Life Technologies and Expression Analysis (LTEA) Assay for Phosphatase and tensin (PTEN) using HepaRG (AID 2283523). In short, it runs like this:
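Differentiated human HepaRG cells, plated 48 h then switched to serum-free induction medium, were exposed in duplicate for 48 h to eight half-log concentrations up to 100 uM in 0.5% DMSO. PTEN mRNA measured by TaqMan qRT-PCR, normalized to ACTB/GAPDH/POLR2A, bidirectional fit versus DMSO.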

Read-out in experiment [16]: Pyruvate Dehydrogenase Kinase 4 (PDK4), PDK4 (gene 5166)
Briefly: LTEA_HepaRG_PDK4: Life Technologies and Expression Analysis (LTEA) Assay for Pyruvate Dehydrogenase Kinase 4 (PDK4) using HepaRG (AID 2283525). In short, it runs like this:
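Differentiated human HepaRG cells, pre-cultured 48 h, were exposed in duplicate for 48 h in serum-free induction medium to eight half-log concentrations up to 100 uM in 0.5% DMSO. PDK4 mRNA was quantified by qRT-PCR, normalized to ACTB, GAPDH and POLR2A, bidirectional fitting versus DMSO.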

Read-out in experiment [17]: NAD(P)H dehydrogenase [quinone] 1 (NQO1), NQO1 (gene 1728)
Briefly: LTEA_HepaRG_NQO1: Life Technologies and Expression Analysis (LTEA) Assay for NAD(P)H dehydrogenase [quinone] 1 (NQO1) using HepaRG (AID 2283526). The essentials: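 HepaRG, 48 h post-plating → serum-free induction medium → test chemical 48 h (duplicate, 100 uM top, half-log x8, 0.5% DMSO) → RNA isolation → qRT-PCR, ACTB/GAPDH/POLR2A normalization; bidirectional curve fit vs DMSO baseline.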

Read-out in experiment [18]: Nuclear factor erythroid 2-related factor 2 (Homo sapiens) (UniProt Q16236)
Briefly: LTEA_HepaRG_NFE2L2: Life Technologies and Expression Analysis (LTEA) Assay for Nuclear factor erythroid 2-related factor 2 (NFE2L2) Transcription Factor using HepaRG (AID 2283527).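 Also: TaqMan qRT-PCR transcript level normalised to ACTB GAPDH and POLR2A housekeeping genes.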 The essentials: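 Differentiated human HepaRG cells in serum-free induction medium were exposed for 48 h to eight concentrations (top 100 uM, half-log dilutions, 0.5% DMSO), in duplicate. NFE2L2 mRNA was quantified by TaqMan qRT-PCR, normalized to ACTB, GAPDH and POLR2A, with bidirectional fitting versus DMSO.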

Read-out in experiment [19]: succinate dehydrogenase complex iron sulfur subunit B (SDHB), SDHB (gene 6390)
Briefly: LTEA_HepaRG_SDHB: Life Technologies and Expression Analysis (LTEA) Assay for succinate dehydrogenase complex iron sulfur subunit B (SDHB) using HepaRG (AID 2283528). The essentials:
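A human HepaRG culture in serum-free induction medium received test chemicals for 48 h over an eight-point range capped at 100 uM. SDHB expression change was quantified by qRT-PCR.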

Structures are written as SMILES. The source made the active and inactive calls. The calls were made as follows: active = hit-call score of the fitted dose curve at least 0.9, where 1 is the maximum; inactive = score below 0.9.

Nuclear factor NF-kappa-B p105 subunit (Homo sapiens), sequence (P19838 whole entry, looked up): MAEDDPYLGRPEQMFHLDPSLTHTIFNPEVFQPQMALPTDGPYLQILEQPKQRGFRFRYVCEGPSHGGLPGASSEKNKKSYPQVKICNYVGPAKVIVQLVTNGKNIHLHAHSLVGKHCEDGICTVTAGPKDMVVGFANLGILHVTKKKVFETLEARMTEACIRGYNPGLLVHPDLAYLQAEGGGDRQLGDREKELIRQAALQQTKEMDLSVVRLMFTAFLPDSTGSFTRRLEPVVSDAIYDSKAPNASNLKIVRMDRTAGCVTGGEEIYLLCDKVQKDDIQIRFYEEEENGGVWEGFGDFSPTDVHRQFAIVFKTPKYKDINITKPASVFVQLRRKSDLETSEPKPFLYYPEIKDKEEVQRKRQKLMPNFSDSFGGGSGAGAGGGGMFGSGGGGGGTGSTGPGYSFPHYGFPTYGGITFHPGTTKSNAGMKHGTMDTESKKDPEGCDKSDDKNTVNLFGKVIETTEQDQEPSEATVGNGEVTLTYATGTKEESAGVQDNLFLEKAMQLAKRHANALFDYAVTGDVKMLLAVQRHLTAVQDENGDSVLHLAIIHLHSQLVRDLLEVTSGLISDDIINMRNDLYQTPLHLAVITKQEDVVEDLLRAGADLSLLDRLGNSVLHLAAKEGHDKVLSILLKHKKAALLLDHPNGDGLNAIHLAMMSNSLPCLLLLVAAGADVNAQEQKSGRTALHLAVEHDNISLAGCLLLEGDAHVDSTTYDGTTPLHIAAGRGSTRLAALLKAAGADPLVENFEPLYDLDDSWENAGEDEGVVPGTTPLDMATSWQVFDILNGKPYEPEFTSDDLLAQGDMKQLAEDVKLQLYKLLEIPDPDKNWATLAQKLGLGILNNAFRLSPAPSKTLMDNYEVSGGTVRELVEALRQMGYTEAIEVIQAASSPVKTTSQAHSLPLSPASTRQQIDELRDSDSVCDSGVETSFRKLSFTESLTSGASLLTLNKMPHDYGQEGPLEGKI
Nuclear factor erythroid 2-related factor 2 (Homo sapiens), sequence (Q16236 whole entry, looked up): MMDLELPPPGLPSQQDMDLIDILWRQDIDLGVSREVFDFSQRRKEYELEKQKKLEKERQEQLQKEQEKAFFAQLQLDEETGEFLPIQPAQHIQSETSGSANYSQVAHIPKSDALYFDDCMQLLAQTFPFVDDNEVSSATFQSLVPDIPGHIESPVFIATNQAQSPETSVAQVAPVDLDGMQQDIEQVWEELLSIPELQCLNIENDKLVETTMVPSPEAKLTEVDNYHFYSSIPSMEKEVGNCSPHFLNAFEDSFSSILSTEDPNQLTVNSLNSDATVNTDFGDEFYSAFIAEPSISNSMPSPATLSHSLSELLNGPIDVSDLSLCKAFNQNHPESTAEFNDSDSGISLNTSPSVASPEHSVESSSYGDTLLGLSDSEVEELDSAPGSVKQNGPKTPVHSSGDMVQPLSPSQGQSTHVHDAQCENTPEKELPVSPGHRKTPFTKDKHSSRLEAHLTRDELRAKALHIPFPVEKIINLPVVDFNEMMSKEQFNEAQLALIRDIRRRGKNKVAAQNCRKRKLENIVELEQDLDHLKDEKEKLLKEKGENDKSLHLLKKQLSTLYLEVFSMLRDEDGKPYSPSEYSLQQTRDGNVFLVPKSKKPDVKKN

Turning to `ClC1=C(Cl)C(Cl)(Cl)C(Cl)=C1Cl`, the molecule was called inactive in experiment [1], in experiment [2], in experiment [3], in experiment [4], in experiment [5] and in [6]. The call in experiment [7], in experiment [8], in experiment [9], in experiment [10], in experiment [11] and in experiment [12] was inactive. The molecule was classed as inactive in experiment [13], in experiment [14], in experiment [15], in experiment [16], in experiment [17] and in experiment [18]. The result in [19] was inactive.
On to `CCCCC(CC)COC(=O)CCCCC(=O)OCC(CC)CCCC` (configuration not stated), for which the result in experiment [1], in experiment [2], in experiment [3], in experiment [4], in experiment [5] and in experiment [6] was inactive. Also, the call in [7], in experiment [8], in experiment [9], in experiment [10], in experiment [11] and in experiment [12] was inactive. Further, the outcome in [13], in experiment [14], in experiment [15], in [16], in experiment [17] and in [18] was inactive. The outcome in [19] was inactive.
On to `Nc1cccc2c(N)cccc12`, for which the result in [1], in experiment [2], in experiment [3], in experiment [5], in experiment [7] and in experiment [8] was inactive. The molecule was classed as inactive in experiment [9], in experiment [10], in experiment [11], in experiment [13], in [14] and in [15]. For the same molecule, the call in [16], in experiment [17], in [18] and in experiment [19] was inactive. Moreover, the AC50 is 22.6 µM (active) in experiment [4], 73.3 µM (active) in experiment [6] and 9.92 µM (active) in experiment [12].
